Screening data: PubChem BioAssay, National Center for Advancing Translational Sciences (NCATS)
The list is not random: actives were taken first. Their share in the collection is about 11%.
ALOX12 inhib – inhibitors of human 12-lipoxygenase (ALOX12); P18054; purified 12-hLO, xylenol orange hydroperoxide absorbance; Potency, µM (top dose mostly 57.1 µM), most hits filed as inhibitors; actives 0.12% (n = 150,000); AID 1452; note: nearly all actives have a fitted effect of over 55% in size
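Purified human 12hLO (150 nM), preincubated 15 min with compound, then 40 uM arachidonic acid for 30 min, room temperature, Hepes pH 7.0 with 0.01% Triton X-100. Hydroperoxide detected by ferrous iron/xylenol orange; 573/405 nm absorbance ratio gives reaction progress.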
IMPase cell inh – membrane-permeable compound that blocks inositol monophosphatase; P97697; CHO-M1 cells, IP1 accumulation, HTRF TR-FRET ratio; inhibition (IP1 accumulation), % at 46.1 µM; 120,000 tested, under 10 active; active = well fitted curve in the direction sought with a large enough effect in the signal ratio, not every such curve was filed as active; inconclusive = small, poorly fitted or top-dose-only effect, or a change in a side signal; inactive = no such curve, though single readings can be large or run the other way; the % refers to the signal ratio;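 note: cells stimulated with carbachol in lithium chloride buffer; higher means more IMPase inhibition seen as more IP1 and lower FRET ratio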
Target sequence (P97697 whole entry, looked up): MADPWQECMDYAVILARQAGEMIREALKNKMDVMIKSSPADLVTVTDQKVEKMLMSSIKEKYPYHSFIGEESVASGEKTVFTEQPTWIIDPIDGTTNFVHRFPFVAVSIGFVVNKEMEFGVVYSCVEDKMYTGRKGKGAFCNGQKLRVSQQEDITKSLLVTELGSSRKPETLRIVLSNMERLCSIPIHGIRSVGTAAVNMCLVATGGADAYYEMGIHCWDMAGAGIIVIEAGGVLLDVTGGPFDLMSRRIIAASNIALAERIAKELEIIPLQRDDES
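Seeded CHO-M1 cells were dosed with compound at up to 46 uM, stimulated with carbachol for 30 min, then lysed in IP-One detection reagents. Higher IP1 lowers the TR-FRET signal.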
ALDH1A1 block – ALDH1A1 (human) enzyme inhibition. Purified ALDH1A1, NADH fluorescence, propionaldehyde substrate. Potency, µM (highest dose often 75.3 µM), usual class: inhibitors. actives 7.3% (n = 220,000); active = well fitted inhibition curve with a large enough effect, not every such curve was filed as active; inconclusive = small, poorly fitted or top-dose-only effect, or another doubt; inactive = no such curve, though single readings can be large or run the other way
IMPase Li cell – cell-permeable IMPase inhibitors with lithium potentiation; actives 0.35% (n = 210,000); CHO-M1 cells, IP1 TR-FRET (IP-One), carbachol + lithium; Potency, µM (series often up to 59.4 µM), usual class: inhibitors;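 note: IP1 builds up when IMPase is blocked and the TR-FRET signal falls; nearly all actives have a fitted effect of over 50% in size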
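Concentration–response in CHO-M1 cells, lithium-potentiated; 30 min at 37C. IP1 detected by competitive TR-FRET after 10 min lysis at RT. Hill-fitted AC50.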
HPGD inh – HPGD (human) dehydrogenase inhibition. actives 4.3% (n = 150,000). P15428. AID 894. purified HPGD, NADH fluorescence kinetic, PGE2 substrate. Potency, µM, usual class: inhibitors; active = well fitted inhibition curve with a large enough effect, not every such curve was filed as active; inconclusive = small, poorly fitted or top-dose-only effect, or another doubt; inactive = no such curve, though single readings can be large or run the other way
Target sequence (P15428 whole entry, looked up): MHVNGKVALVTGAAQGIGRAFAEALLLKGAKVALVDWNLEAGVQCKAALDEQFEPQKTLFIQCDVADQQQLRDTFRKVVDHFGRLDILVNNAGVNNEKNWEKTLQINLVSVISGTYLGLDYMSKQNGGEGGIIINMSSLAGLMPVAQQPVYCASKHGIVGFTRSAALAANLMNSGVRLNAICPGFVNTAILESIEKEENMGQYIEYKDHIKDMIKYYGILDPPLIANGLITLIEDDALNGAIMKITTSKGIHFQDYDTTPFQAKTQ
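NADH formation kinetics: reaction with 30 uM PGE2 and 1 mM NAD+ (final), 20 nM enzyme, Tris-HCl pH 8 with Tween 20, after 15 min compound preincubation at room temperature. Fluorescence change, last versus first of five reads.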
PNC inhibitor – inhibitors of perinucleolar compartment assembly | activity change (PNC), negative = inhibition, % at 10 µM | actives 3.1% (n = 140,000) | PC3M PTB-GFP, PNC prevalence imaging, 16 h; hits give low values | AID 2417;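 active = readout at or below -70, meaning at least 70% loss of cells showing the perinucleolar compartment, a nuclear body marking cancer cells; inconclusive = readout between -30 and a set limit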
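Read-out is percentage of cells bearing a perinucleolar compartment, from automated 20x imaging of fixed, Hoechst-stained PC3M PTB-GFP cells. Cells were seeded 4 h, then exposed 16 h to compound (23 nl of library stock) in duplicate plates.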
Hits are given with their value; – = inactive; ? = inconclusive; · = not tested or not shown; [ ] = dose if it differs, or a comment. Unless noted, calls come from the whole dose curve; as a rule, active = well fitted curve in the direction sought with a large enough effect; inconclusive = small, poorly fitted or top-dose-only effect, or another doubt; inactive = no such curve, though single readings can be large; an effect the other way counts as inactive or inconclusive.

SMILES	ALOX12 inhib	IMPase cell inh	ALDH1A1 block	IMPase Li cell	HPGD inh	PNC inhibitor
Cc1c(C(=O)Nc2ccc3c(c2)CCC3)cccc1[N+](=O)[O-]	–	·	9.5µM	–	–	-114
CCOC(=O)c1c(-c2cccc3ccccc23)csc1NC(=O)C1C2CCC(O2)C1C(=O)O (stereo not drawn)	–	·	–	–	–	–
O=C(NCc1ccc2c(c1)OCO2)c1cccc(F)c1	–	–	–	–	16µM	–
Cc1ccc(-n2nc3c(=S)[nH]nc(C)c3c2C)cc1	–	?	–	4.47µM	–	–
O=[N+]([O-])c1ccc(N2CCN(Cc3ccccc3)CC2)nc1	·	·	20µM	–	·	·
CCSc1nc2sc3c(c2c(=O)n1-c1ccc(C)cc1)CCCC3	·	–	·	·	·	·
Cc1ccc(-c2ccc(/C=N/N=C3/NC(=O)C(CC(=O)O)S3)o2)c([N+](=O)[O-])c1 (stereo not drawn)	–	–	–	–	17.8µM	–
CC(C)[C@@H](CC(=O)N[C@@H]1CCCC[C@H]1C(=O)N[C@H](CC(=O)N[C@@H](CCC(=O)O)CC(=O)O)Cc1c[nH]c2ccccc12)NC(=O)C[C@H](CO)NC(=O)[C@@H]1CNCC[C@H]1N	–	·	?	–	–	·
O=S(=O)(c1ccccc1)N1CCC[C@@]2(CCN(c3ncccn3)C2)C1	–	·	?	–	–	·
N[C@@]1(C(=O)O)CO[C@H]2[C@H](C(=O)O)[C@H]21	–[0.00818 µM]	·	–	–	–	·
Cc1ccc(C(=O)NCCCNc2ccccc2[N+](=O)[O-])cc1	·	·	2.2µM	–	·	·
O=C(CN1C(=O)S/C(=C\C=C\c2ccccc2)C1=O)Nc1ccc(C(=O)O)cc1	·	·	13µM	·	·	·
CC1=CC2=C(OC1N(C)C)c1cccc3cccc(c13)C2=O (stereo not drawn)	?	?	2.2µM	–	–	–
COC(=O)C1=C(C(=O)OC)C(c2ccccc2O)c2sc(=O)[nH]c2S1 (stereo not drawn)	–	·	?	–	22.4µM	–
O=[N+]([O-])c1cc(Cl)c2cccnc2c1O	·	·	–	–	·	·
CC1CCCC(NC(=O)COC(=O)COc2ccc(Cl)cc2)C1C (stereo not drawn)	–	–	1µM	–	–	?
Cc1n[nH]c(=S)c2nn(-c3ccccc3)c(C)c12	–	?	–	14.1µM	–	–
OC1C=C2CCN3Cc4cc5c(cc4C(C1O)C23)OCO5 (stereo not drawn)	–	·	–	–	–	·
CC(CCc1nc2ccccc2s1)(c1ccc(O)cc1)c1ccc(O)cc1	–[11.4 µM]	·	–[13.5 µM]	–	?	·
CCn1c(SCC(=O)NCc2ccco2)nnc1-c1cccs1	–	–	8.9µM	–	25µM	–
Cc1ccccc1-n1nnnc1SCC(=O)NCC1CCCO1 (stereo not drawn)	·	·	5.6µM	–	·	·
Cc1ccccc1N1C(=O)CC(Sc2nnc(-c3ccccc3)o2)C1=O (stereo not drawn)	–	?	7.9µM	10µM	–	–
Cc1cc2oc3c(c(=O)c2cc1C)C(c1ccc(C(C)C)cc1)N(CCCN1CCOCC1)C3=O (stereo not drawn)	–	·	4µM	–	–	–
CC(C)CC(=O)Nc1ccc2c(c1)OCO2	·	·	–	–	·	·
CCN(CC)S(=O)(=O)c1ccc(N=Cc2c(C)c(C#N)c(=O)n(C)c2O)cc1	–	·	?	–	–	–
SMILES	ALOX12 inhib	IMPase cell inh	ALDH1A1 block	IMPase Li cell	HPGD inh	PNC inhibitor
O=C1C(=O)N(CC(=O)N2CCCC2)c2ccccc21	·	·	3.55µM	–	·	·
CCOC(=O)CNC(=O)c1ccc(-c2nn(C)c(=O)c3ccccc23)cc1	·	–	·	·	·	·
CN1CCN(CC(=O)N2c3ccccc3Sc3cc4ccccc4cc32)CC1	–[11.4 µM]	·	–[13.5 µM]	–	–	·
COc1cccc(/C=C/C(=O)OCC(=O)Nc2ccc(S(=O)(=O)N3CCCC3)cc2)c1	–	·	7.1µM	–	?	–
O=C(CSc1nnc(-c2ccc(Cl)cc2)o1)N1CCc2ccccc21	·	–	·	·	·	·
COc1ccccc1-c1ccc2ncnc(NC3CC3)c2c1	·	·	–	–	·	·
O=C(O)c1cccc(N2C(=O)c3cccnc3C2=O)c1	–	–	–	–	–	-100
